The list is not random: actives were taken first. Their share in the collection is about 3.8%.
ATXN viability: cell viability loss in ATXN counter-screen. 400,000 tested, 0.49% active. S2 cells (HEK-293 line with an ATXN2-luciferase reporter) viability, CellTiter-Fluor protease fluorescence, 24 h. Potency, µM (series often up to 56.7 µM), actives largely listed as cytotoxic. AID 651635; also: nearly all actives have a fitted effect of over 40% in size
HepG2 tox-1: counter-screen for TGF-b inhibitors: cytotoxicity in HepG2 cells; HepG2 CAGA-GFP viability, ATP luminescence, 18 h; Potency, µM (titrated, usually from 46.1 µM), for the others: at the highest dose activity change, negative = cytotoxicity, most hits filed as cytotoxic; 410,000 tested, 0.76% active; AID 588856
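HepG2 CAGA-GFP cells (1000/well, DMEM with 1% FBS) received compound, then TGF-beta at 500 pg/mL final, and were incubated 18 hours at 37 degrees C. Viability was read by CellTiter-Glo luminescence. Media-only wells were set as complete cell-killing and DMSO as no toxicity.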
ATXN2 expr inh: ATXN2 expression inhibition; HEK-293 ATXN2-luciferase reporter, luminescence, 24 h; Potency, µM (highest dose often 57 µM), without a hit: top-dose activity change, negative = inhibition, usual class: inhibitors; 360,000 tested, 0.72% active; also: % is scaled to controls: 0 for no effect and ±100 for the full control effect; nearly all actives have a fitted effect of over 55% in size
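qHTS (up to 57 uM final) was run with 24 h compound exposure of reporter cells at 37 °C. Each well was multiplexed: SteadyGlo luminescence measured ATXN2-luciferase expression after a fluorogenic Gly-Phe-AFC viability readout (25 uM final).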
TGFb inhibitor: blocks TGF-b signaling | HepG2 CAGA-GFP TGF-b/SMAD3 reporter, GFP fluorescence, 18 h; TGF-beta stimulated, 500 pg/mL final | Potency, µM (doses to about 46.1 µM), for inactives: at the highest dose activity, negative = inhibition, usual class: inhibitors | 410,000 tested, 1.2% active | AID 588855; also: % is scaled to controls: 0 for no effect and ±100 for the full control effect; nearly all actives have a fitted effect of over 65% in size
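First, reporter cells (HEPG2 CAGA-GFP) rested 2 h at 37 degrees C. Next, compounds were pinned in and TGF-beta added to 500 pg/mL final. After 18 h, GFP was imaged per cell and summed per well.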
HT1080 IDH1KD tx: kills HT-1080 cells with IDH1 knockdown | HT-1080 IDH1 knockdown viability, ATP luminescence, 48 h | Potency, µM (titrated, usually from 46.1 µM), without a hit: top-dose activity, negative = toxicity, hits mostly cytotoxic | 360,000 tested, 2% active;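 also: 0% = DMSO wells and -100% = cell-free medium wells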
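HT-1080-IDH1KD cells (IDH1 knocked down), 750/well in RPMI with 5% FBS, treated with compound 48 h at 37 degrees C. Viability by CellTiter-Glo luminescence, normalised to DMSO and no-cell wells; concentration-response curves classed.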
HT1080NT lethal: kills 2HG-producing HT-1080-NT fibrosarcoma cells; HT-1080-NT fibrosarcoma viability, CellTiter-Glo ATP luminescence, 48 h; 360,000 tested, 1.6% active; Potency, µM (highest dose often 46.1 µM), for inactives: at the highest dose activity, negative = less viability, actives largely listed as cytotoxic;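 also: NT is the 2HG producing partner of a matched IDH1 knockdown line; 0% = DMSO-treated cells and -100% = media-only wells without cells; nearly all actives have a fitted effect of over 55% in size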
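Viability of the 2HG-overproducing fibrosarcoma line after 48 hours of compound exposure at 37 degrees C was determined by luminescence with CellTiter-Glo, and concentration-effect curves were then fitted and categorized.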
TGFb CAGA inh: confirmation of TGF-b signaling inhibitors in HepG2 reporter cells | shares compounds with TGFb inhibitor | HepG2 CAGA-GFP TGF-b reporter, GFP fluorescence, 18 h; cells stimulated with TGF-beta, 500 pg/mL | Potency, µM (highest dose often 46.1 µM), without a hit: top-dose activity, negative = inhibition, usual class: inhibitors | 1,600 tested, 63% active; also: % is scaled to controls: 0 for no effect and ±100 for the full control effect; nearly all actives have a fitted effect of over 65% in size
HepG2 tox-2: HepG2 cytotoxicity, TGF-b inhibitor counterscreen; shares compounds with TGFb inhibitor; HepG2 CAGA-GFP viability, ATP luminescence, 18 h; cells stimulated with TGF-beta, 500 pg/mL; Potency, µM (highest dose often 46.1 µM), for inactives: top-dose activity, negative = cytotoxicity, most hits filed as inhibitors; 1,600 tested, 27% active; AID 720535; also: % is scaled to controls: 0 for no effect and ±100 for the full control effect; nearly all actives have a fitted effect of over 70% in size
CCL64 TGFb inh: TGF-b inhibition, CCL64 orthogonal assay. Potency, µM (doses to about 46.1 µM), without a hit: at the top dose activity, negative = inhibition, hits mostly inhibitors. 1,600 tested, 41% active. shares compounds with TGFb inhibitor. CCL64 CAGA-GFP reporter, TGF-b stimulated, GFP fluorescence, 18 h; also: nearly all actives have a fitted effect of over 65% in size
TGFb COP inh: validation of TGF-b inhibitors in HepG2 COP promoter reporter. shares compounds with TGFb inhibitor. HepG2 COP-GFP TGF-b reporter, GFP fluorescence, 18 h; cells stimulated by added recombinant TGF-beta. Potency, µM (highest dose often 46.1 µM), for the others: at the top dose activity, negative = inhibition, usual class: inhibitors. 1,600 tested, 3% active. AID 720537; also: nearly all actives have a fitted effect of over 70% in size
* = called active by the depositor; i = inactive; ? = inconclusive; . = no result given; [ ] = another dose, or the depositor's remark. Calls follow the shape of the dose curve; as a rule, active = well fitted curve in the direction sought with a large enough effect; inconclusive = small, poorly fitted or top-dose-only effect, or another doubt; inactive = no such curve, though single readings can be large; an effect the other way counts as inactive or inconclusive. Potency is read from the fitted curve at half-maximal effect.

SMILES	ATXN viability	HepG2 tox-1	ATXN2 expr inh	TGFb inhibitor	HT1080 IDH1KD tx	HT1080NT lethal	TGFb CAGA inh	HepG2 tox-2	CCL64 TGFb inh	TGFb COP inh
COC(=O)[C@H](C)NS(=O)(=O)C1CC1	.	-1%	.	-7%	.	.	.	.	.	.
Clc1ccc(-n2nnnc2Sc2ncnc3sccc23)cc1	.	-105%	?	10µM*	?	21µM*	4.6µM*	16µM*	2.9µM*	?
O=C(Nc1ccccc1C(=O)Nc1nnc(C(F)(F)F)s1)c1ccccc1Cl	?	-49%	13µM*	3.5µM*	10µM*	10µM*	5.8µM*	4.1µM*	6.5µM*	74%
CCOc1ccc(-n2cc(-c3ccccc3)c3c(NCCc4ccccc4)ncnc32)cc1	.	-35%	.	-12%	.	.	.	.	.	.
O=[N+]([O-])c1cnc(Sc2ccncn2)s1	3.2µM*	-109%	.	2.2µM*	16µM*	5.8µM*	3.7µM*	2.9µM*	2.1µM*	3.7µM*
Cc1ccc(-c2ccnc(-n3ncc(C(=O)NC[C@@H]4CCCN5CCCC[C@H]45)c3C3CC3)n2)o1	i	.	.	.	.	.	.	.	.	.
CCN(CC)CCCN(C(=O)c1ccco1)c1nc(-c2ccc(C)cc2)cs1	?	-77%	-16%[11.3 µM]	?	?	?	.	.	.	.
CC[C@H](C)[C@H](N)C(=O)O	i	.	20%	.	.	.	.	.	.	.
CCCN(C(=O)Cn1ncc2c1-c1ccccc1OC2)c1cccc(C)c1	i	-3%	-19%	-5%	.	.	.	.	.	.
O=C(NCCC1CCCCN1S(=O)(=O)c1ccc(F)cc1)C(=O)NCc1cccnc1 (stereo not given)	i	-9%	-4%	-2%	12%	9%	.	.	.	.
Cc1cc(C)c(S(=O)(=O)Nc2ccc3c4c(cccc24)CC3)c(C)c1	?	-39%	-31%	8.9µM*	1µM*	?	12µM*	?	9.2µM*	33%
Nc1ncc(Br)cc1S(=O)(=O)Nc1cc(C(F)(F)F)cc(C(F)(F)F)c1	?	-51%	0%	5.6µM*	3.7µM*	18µM*	6.5µM*	12µM*	?	35%
CS(=O)(=O)N1CCN(c2ccc(NC(=O)c3ccc([N+](=O)[O-])o3)cc2)CC1	?	5.6µM*	.	4µM*	?	?	2.9µM*	15µM*	?	-29%
C[C@H](CO)N1C[C@H](C)[C@@H](CN(C)Cc2ccc3c(c2)OCO3)Oc2c(NC(=O)C3CCCCC3)cccc2C1=O	?	-2%	-22%	?	-11%	-8%	.	.	.	.
CCN(CC)C(=O)[C@H]1CC(CC(=O)NCc2cccc(C(F)(F)F)c2)C(=O)N2CCc3c([nH]c4ccc(OC)cc34)[C@]12C (stereo not given in full)	?	-4%	?	8.9µM*	-23%	-7%	33µM*	-29%	?	6%
COc1ccc(S(=O)(=O)/N=C2\C=C(Nc3ccc(O)cc3)C(=O)c3ccccc32)cc1	6.3µM*	0.89µM*	3.2µM*	0.79µM*	2.1µM*	1.8µM*	0.58µM*	4.1µM*	1.3µM*	?
CCOc1ccc(CCN2C(=S)N([C@@H](Cc3ccc(O)cc3)CN3CCC[C@@H]3CN3C(=S)NC[C@@H]3CC(C)C)C[C@@H]2Cc2ccc(O)cc2)cc1	7.1µM*	-40%	?	4.5µM*	21µM*	16µM*	8.2µM*	12µM*	5.2µM*	88%
COc1ccc(CC(N)c2csc(Nc3ncccn3)n2)cc1 (stereo not given)	?	-7%	0%	-27%	?	-30%	.	.	.	.
BrC(=C\c1ccccc1)/C=N/Nc1ccc2nncn2n1	i	-19%	7%	5%	?	-8%	.	.	.	.
CCN1CCN(Cc2ccc(NC(=O)c3ccc(C)c(NC(=O)c4ccc5n[nH]nc5c4)c3)cc2C(F)(F)F)CC1	i	-26%	-5%	?	-7%	-3%	.	.	.	.
CCc1cccc2c(C(=O)CN3C(=O)NC4(CCc5ccccc54)C3=O)c[nH]c12 (stereo not given)	?	-68%	?	?	?	?	.	.	.	.
CN(C)S(=O)(=O)c1cc(NC(=O)CSc2nn(-c3ccc(Cl)cc3)c(=S)s2)ccc1Cl	i	4%	?	11µM*	?	?	3.7µM*	?	?	45%
COc1ccc(NC(=O)O[C@@H](C)[C@@H]2CN3CCc4c([nH]c5ccc(-c6ccc(OC)cc6)cc45)[C@@H]3C[C@@H]2N(C)C(=O)Nc2ccc(OC)cc2)cc1	?	-41%	?	?	-23%	-23%	.	.	.	.
CC(C)(C)c1ccc(C(=O)N2CCC(c3nc4ccccc4o3)CC2)cc1	.	-25%	.	?	.	.	.	.	.	.
CCOc1ccccc1N(C)C(=O)c1cc(S(=O)(=O)NCc2ccc(C)cc2)ccc1F	?	-15%	?	?	.	.	.	.	.	.
SMILES	ATXN viability	HepG2 tox-1	ATXN2 expr inh	TGFb inhibitor	HT1080 IDH1KD tx	HT1080NT lethal	TGFb CAGA inh	HepG2 tox-2	CCL64 TGFb inh	TGFb COP inh
CCc1[nH]nc2c1C(c1ccsc1)C(C#N)=C(N)O2 (stereo not given)	i	-5%	-11%	2%	7%	1%	.	.	.	.
Cn1c(/C=N/Nc2nc3ccccc3[nH]2)nc2ccccc21	i	-24%	53%	?	?	-30%	.	.	.	.
Cc1cccc(N2CCN(C(=O)c3cn(C)c(=O)c4c3c3ccccc3n4C)CC2)c1C	i	-21%	?	10µM*	18µM*	?	?	?	21µM*	50%
COc1ccc2c(c1)CCc1c(C(=O)Nc3c(C)nn(Cc4ccc(C)cc4)c3C)noc1-2	i	-2%	-1%	?	.	.	.	.	.	.
CCC1C(=O)NCCN1Cc1ccc2c(c1)CN(Cc1cc(OC)ccc1OC)CCO2 (stereo not given)	i	.	.	.	.	.	.	.	.	.
COc1cc(CN2CCc3ccccc3C2)ccc1O	18µM*	-133%	.	4.5µM*	?	?	7.3µM*	15µM*	2.9µM*	-27%
O=Cc1cn(CC(=O)Nc2ccc3c(c2)OCO3)c2ccccc12	?	-25%	-37%	7.1µM*	0%	-2%	8.2µM*	3.3µM*	15%	34%

Screens as filed in PubChem BioAssay.
